PubChem BioAssay (EPA / NIEHS)
“And” between values parts separate entries of the source, which are not always exact repeats. Equal entries are not always repeated. The source made the active and inactive calls. How the source made its calls: active means hit-call score of the fitted dose curve at least 0.9, where 1 is the maximum; inactive means score below 0.9.

Assay: BSK_hDFCGF_SRB: Viability Assessment in the BioMAP Diversity Plus: hDFCGF Assay (AID 2283061);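 further: cells exposed to compound for 24 h before the read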
Details: primary human foreskin fibroblasts
Procedure, shortened: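 Cells were dosed with test chemical, cultured 24 h, fixed with 10% TCA, then stained with 0.1% SRB and read at 560 nm. The fibroblasts were human foreskin primary cells, and DMSO served as baseline.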

| SMILES | outcome | AC50 |
| --- | --- | --- |
| CCn1c2ccccc2c2cc(N)ccc21 | inactive |  |
| Cc1ccc(Nc2ccc(O)c3c2C(=O)c2ccccc2C3=O)cc1 | inactive |  |
| Cc1ccc(O)c(C(C)(C)C)c1 |  | 29.6 µM (active) |
| CCCCCCCCCCCCCCCCCC(=O)OCC(CC)CCCC (centres undefined) | inactive |  |
| CCCCC(CC)COCCC#N (centres undefined) | inactive |  |
| C[C@H]1C[C@@H]2[C@H]([C@@H](O)C[C@@]3(C)[C@H]2CC[C@]3(O)C(=O)CO)[C@@]2(C)C=CC(=O)C=C12 |  | 394 nM (active) and 339 nM (active) |
| O=P(c1ccccc1)(c1ccccc1)c1ccccc1 | inactive |  |
| CC(C)Oc1ccccc1O | inactive |  |
| CC(=O)/C=C/C1=C(C)CCCC1(C)C | inactive |  |
| CC[Si](OC(C)=O)(OC(C)=O)OC(C)=O | inactive |  |
| CNC[C@H](O)c1cccc(O)c1 | inactive |  |
| O=[N+]([O-])c1cc(C(F)(F)F)ccc1Cl | inactive |  |
| CCCCCCCCCC=O | inactive |  |
| COc1cc(C=O)ccc1OC(=O)C(C)C | inactive |  |
| Nc1cc([N+](=O)[O-])ccc1O |  | 1.16 µM (active) and 826 nM (active) |
| CCc1c(C)cc(N)c(CC)c1N | inactive |  |
| CC(=O)O[C@]1(C(C)=O)CC[C@H]2[C@@H]3C[C@H](C)C4=CC(=O)CC[C@]4(C)[C@H]3CC[C@@]21C | inactive |  |
| CC1COc2ccccc2N1C(=O)C(Cl)Cl (centres undefined) |  | 20 µM (active) |
| CC(C)(COC(=O)c1ccccc1)COC(=O)c1ccccc1 |  | 31.5 µM (active) |
| CC(C)c1ccc(C(C)C)cc1 |  | 36.1 µM (active) |
| CCC(=O)OCc1ccccc1 | inactive |  |
| CC(=O)OCCC(C)CC(C)(C)C (centres undefined) | inactive |  |
| CC1CCC(C(C)CS)CC1S (centres undefined) |  | 7.28 µM (active) |
| CC(=O)[C@H]1CC[C@H]2[C@@H]3CC=C4C[C@@H](O)CC[C@]4(C)[C@H]3CC[C@]12C | inactive |  |
